This note sets out measurements from PubChem BioAssay.

Inconclusive results are not listed. Calls of active or inactive are those of the source.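 How the source made its calls, unless noted: active means inhibition above 50%, about 3 SD of the validation set; inactive means the rest.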

A short description of test [1]: yeast TOR pathway RPL19A-GFP modulators, primary screen, cell-based, S. cerevisiae, multiplex flow cytometry (AID 1862; in the data active means percent of DMSO control GFP below about 86%;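 further: lower values mimic rapamycin by blocking the RPL19A rise seen in DMSO cells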). As to conditions: S. cerevisiae RPL19A-GFP strain, flow cytometry fluorescence, 3 h; at 10 µM; stronger effect = lower value. (Flow cytometry measures light scatter and fluorescence of single cells or particles in a stream.)
Test [2] is described as follows: modulators of MEP2-GFP levels in yeast, primary screen, S. cerevisiae, multiplex flow cytometry (AID 1867;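 active means GFP response, as percent of the DMSO control, above the screen-wide mean plus 3 SD, about 139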;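 further: median GFP channel fluorescence of barcode-gated MEP2-GFP cells measured by flow cytometry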). As to conditions: S. cerevisiae MEP2-GFP strain, 3 h, at 10 µM, stronger effect = higher value, 100% means same as DMSO wells.
A short description of test [3]: modulators of CIT2-GFP expression in yeast, primary screen, S. cerevisiae, GFP fusion, multiplex flow cytometry (AID 1870;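 active means percent response above a set limit, the screen-wide mean plus 3 SD, cut at about 130% in these data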;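 further: barcoded CIT2-GFP strain pooled with four other GFP strains with rapamycin as positive control; median GFP fluorescence per well over plate mean of DMSO wells so 100% = DMSO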). As to conditions: 3 h, at 10 µM, stronger effect = higher value.
The nature of test [4]: modulators of LAP4-GFP expression in yeast, primary screen, S. cerevisiae, multiplex flow cytometry (AID 1873;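 active means GFP signal, as percent of the solvent control, above the screen mean plus 3 SD, about 149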). As to conditions: 3 h, at 10 µM, stronger effect = higher value.
Test [5] is described as follows: modulators of AGP1-GFP expression in yeast TOR pathway, primary screen, cell-based, multiplex flow cytometry, S. cerevisiae (AID 1887;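 active means GFP signal above the screen-wide mean plus 3 SD, that is over about 124.5% of the solvent control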;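 further: AGP1-GFP fusion strain of S. cerevisiae within a five-strain barcoded multiplex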). The following applies: 3 h, at 10 µM, stronger effect = higher value.
A short description of test [6]: inhibitors of CD8+ T cell-vesicle binding, pilot screen, LFA-1/ICAM-1 modulator project, MLPCN validation set, flow cytometry (AID 2523;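 active means response below a set limit, under 55% cells CD8-positive and vesicle-bound, and CD8 cells' 90th-percentile brightness under 279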;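 on vesicle binding response: mean PE anti-B7-1 fluorescence of CD8+ cells relative to row control; 100% = QL9-loaded vesicles with DMSO vehicle in the same plate row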). As to conditions: 2C mouse CD8+ T cells, at 7 µM, stronger effect = lower value; double positive events: measured here: CD8+/vesicle+ event percentage.
For test [7], the target named is Integrin beta-1 (Homo sapiens) + Integrin alpha-4 (Homo sapiens) (UniProt P13612+P05556). As to the kind of experiment: inhibition of HUTS-21 binding to VLA-4, pilot screen, VLA-4 allosteric modulator project, U937 cells, HUTS-21 mAb, flow cytometry, validation set (AID 2674).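 Further: antibody binding induced by the VLA-4 ligand LDV present at three times its Kd; 0% = LDV ligand with antibody and no compound and 100% = antibody without LDV.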 As to conditions: HUTS-21 LIBS mAb binding, at 6.7 µM, stronger effect = higher value, binding induced by LDV ligand.

Test [8] is described as follows: superoxide lowering in aged yeast cells, pilot screen, validation compound set (AID 2706;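 active means superoxide response below 65% of plate, a cut near 3 SD across the whole screen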;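 further: yeast exposed to compound for one week at 30 degrees C before staining; 100% = mean of all compound wells on the same plate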). The following applies: S. cerevisiae aging, superoxide DHE fluorescence; at 10 µM; stronger effect = lower value.
Test [9] concerns the target Beta-adrenergic receptor kinase 1 (Homo sapiens) (UniProt P25098). The test is described as follows: GRK2 binders displacing RNA aptamer, biochemical, validation, human GRK2, bead flow cytometry (AID 488806;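 active means aptamer binding inhibition above 30%, about 3 SD of noise from non-fluorescent compounds; inactive means inhibition at or below 30%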). As to conditions: bead-bound GRK2, FAM-aptamer displacement, at 10 µM, stronger effect = higher value.
Test [10] deals with Beta-2 adrenergic receptor (Homo sapiens) (UniProt P07550). The test is described as follows: beta2AR agonists driving receptor internalization, pilot screen, cell-based, FAP fluorogen, flow cytometry, validation set (AID 504459;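 active means percent response above 42, roughly 3 SD of non-fluorescent test compounds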;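 further: agonist-driven loss of surface beta2AR via internalization measured by FAP dye flow cytometry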). As to conditions: Am2.2-beta2AR cells, FAP surface receptor flow cytometry; at 10 µM; stronger effect = higher value.
The target in test [11] is AP-2 complex subunit beta (Homo sapiens) (UniProt P63010). The test is described as follows: inhibitors of arrestin peptide binding to AP2, pilot screen, biochemical, validation set, GST-AP2 beads, flow cytometry (AID 504541;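 active means inhibition above 54%, about 3 SD of non-fluorescent compounds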;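 further: AP2 carries R879A mutation and is captured from E. coli lysate; bead-bound FITC arrestin peptide fluorescence measuring arrestin peptide binding to AP2; 0% = DMSO wells and 100% = excess unlabeled arrestin peptide control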). As to conditions: FITC arrestin peptide, at 10 µM, stronger effect = higher value, AP2 beta2 appendage fragment, R879A mutant.
Test [12] is described as follows: yeast V-ATPase proton transport modulators, S. cerevisiae, pHLuorin, HTS validation (AID 504600; in the data active means response above about 15%;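 further: plate controls were DMSO for no effect and reference compound for full effect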). As to conditions: S. cerevisiae pHLuorin cytosolic pH, at 10 µM, stronger effect = higher value.
Test [13] relates to anti-desmoglein-3 scFv antibody binding to human DSG3. As to the kind of experiment: inhibitors of anti-DSG3 scFv binding to DSG3, pilot screen, biochemical, validation compound set, bead-based, flow cytometry (AID 588368;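 active means binding below the plate cutoff, the plate median minus 3 SD, with a reading above zero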;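 further: signal is the median channel fluorescence of bead-bound GFP antibody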). As to conditions: Protein G beads, DSG3-Fc, scFv-GFP binding, at 10 µM, stronger effect = lower value.
Test [14] is described as follows: inhibitors of fungal efflux pumps CDR1, CDR2, MDR1, pilot screen, validation compound set, multiplex, phenotypic (AID 588506;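 active means efflux inhibition above 0.42, the validation set average plus 4 SD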;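 further: Nile Red retained in cells so higher fluorescence means more efflux inhibition; 0 = negative control wells and 1 = enniatin B 25 µM full block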). As to conditions: S. cerevisiae pump-expressing triplex, Nile Red efflux flow cytometry; at 10 µM; stronger effect = higher value; the pumps come from Candida albicans.
Test [15] has as its target ATP-binding cassette sub-family B member 6 (Homo sapiens) (UniProt Q9NP58). The test is described as follows: ABCB6 transporter inhibitors, pilot screen, K562-ABCB6 cells, flow cytometry, validation set (AID 588550;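 active means inhibition above the screen-wide mean plus 3 SD, about 51%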;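 further: 0% = DMSO wells and 100% = benzethonium chloride 70 µM positive control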). The following applies: K562-ABCB6 porphyrin accumulation, 1 h, at 10 µM, stronger effect = higher value.
A short description of test [16]: promoters of myeloid differentiation in arrested cells, primary screen, cell-based, GFP/MAC1 double positive, flow cytometry, validation set (AID 588685;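 active means differentiation response of at least 50%, scaled between solvent and reference control, from cells with both markers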;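 further: compound exposure lasts four days before antibody staining and flow analysis; 0% = DMSO wells and 100% = 5 µM fulvestrant positive control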). The following applies: ER-HoxA9 marrow cells, stronger effect = higher value, normalized: vehicle 0, fulvestrant 100.

Sequence of Integrin beta-1 (Homo sapiens) + Integrin alpha-4 (Homo sapiens) (P05556 whole entry, looked up): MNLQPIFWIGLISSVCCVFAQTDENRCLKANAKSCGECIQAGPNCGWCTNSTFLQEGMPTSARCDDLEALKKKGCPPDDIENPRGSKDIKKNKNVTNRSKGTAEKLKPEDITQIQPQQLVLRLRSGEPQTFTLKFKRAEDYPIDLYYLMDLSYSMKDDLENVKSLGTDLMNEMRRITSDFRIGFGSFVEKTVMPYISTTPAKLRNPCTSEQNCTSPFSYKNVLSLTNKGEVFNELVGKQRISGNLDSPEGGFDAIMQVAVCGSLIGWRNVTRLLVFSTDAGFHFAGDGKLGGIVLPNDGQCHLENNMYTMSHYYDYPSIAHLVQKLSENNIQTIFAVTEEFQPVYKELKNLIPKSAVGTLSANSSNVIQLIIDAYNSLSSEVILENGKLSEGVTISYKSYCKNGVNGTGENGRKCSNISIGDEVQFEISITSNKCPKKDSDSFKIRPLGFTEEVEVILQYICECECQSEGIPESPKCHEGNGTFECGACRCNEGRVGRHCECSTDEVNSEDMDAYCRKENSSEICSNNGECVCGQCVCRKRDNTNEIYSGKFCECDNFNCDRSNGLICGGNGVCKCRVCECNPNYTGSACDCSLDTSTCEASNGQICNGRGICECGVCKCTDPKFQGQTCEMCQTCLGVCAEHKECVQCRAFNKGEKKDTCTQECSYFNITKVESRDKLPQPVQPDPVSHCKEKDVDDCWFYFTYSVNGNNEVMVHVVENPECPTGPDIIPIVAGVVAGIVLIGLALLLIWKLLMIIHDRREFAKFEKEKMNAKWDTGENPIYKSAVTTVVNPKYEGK
Sequence of Integrin beta-1 (Homo sapiens) + Integrin alpha-4 (Homo sapiens) (P13612 whole entry, looked up): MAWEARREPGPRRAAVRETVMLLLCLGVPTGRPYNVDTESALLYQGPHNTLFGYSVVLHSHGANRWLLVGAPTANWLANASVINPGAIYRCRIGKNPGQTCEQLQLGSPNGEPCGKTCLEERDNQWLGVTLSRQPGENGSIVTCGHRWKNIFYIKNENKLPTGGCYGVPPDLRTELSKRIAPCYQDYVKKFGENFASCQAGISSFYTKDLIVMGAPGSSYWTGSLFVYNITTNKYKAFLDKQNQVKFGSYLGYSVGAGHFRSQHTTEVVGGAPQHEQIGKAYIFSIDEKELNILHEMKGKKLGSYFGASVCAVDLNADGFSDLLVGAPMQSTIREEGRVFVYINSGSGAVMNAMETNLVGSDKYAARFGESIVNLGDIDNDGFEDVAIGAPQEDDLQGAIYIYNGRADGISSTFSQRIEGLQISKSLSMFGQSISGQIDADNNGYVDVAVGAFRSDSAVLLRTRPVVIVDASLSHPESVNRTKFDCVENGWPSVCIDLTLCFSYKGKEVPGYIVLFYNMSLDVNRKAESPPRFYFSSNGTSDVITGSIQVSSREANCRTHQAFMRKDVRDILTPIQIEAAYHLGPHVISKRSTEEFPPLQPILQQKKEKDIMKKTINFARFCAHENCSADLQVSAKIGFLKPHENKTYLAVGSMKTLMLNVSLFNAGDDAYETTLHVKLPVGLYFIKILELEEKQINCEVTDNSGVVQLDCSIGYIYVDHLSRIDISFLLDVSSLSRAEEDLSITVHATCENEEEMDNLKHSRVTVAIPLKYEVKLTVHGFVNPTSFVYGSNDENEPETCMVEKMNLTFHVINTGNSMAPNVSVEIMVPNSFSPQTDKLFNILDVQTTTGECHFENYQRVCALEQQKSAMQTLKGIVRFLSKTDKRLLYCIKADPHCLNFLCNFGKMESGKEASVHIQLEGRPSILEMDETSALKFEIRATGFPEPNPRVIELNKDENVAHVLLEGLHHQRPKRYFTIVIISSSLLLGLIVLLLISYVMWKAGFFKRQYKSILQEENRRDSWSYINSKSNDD
Sequence of Beta-2 adrenergic receptor (Homo sapiens) (P07550 whole entry, looked up): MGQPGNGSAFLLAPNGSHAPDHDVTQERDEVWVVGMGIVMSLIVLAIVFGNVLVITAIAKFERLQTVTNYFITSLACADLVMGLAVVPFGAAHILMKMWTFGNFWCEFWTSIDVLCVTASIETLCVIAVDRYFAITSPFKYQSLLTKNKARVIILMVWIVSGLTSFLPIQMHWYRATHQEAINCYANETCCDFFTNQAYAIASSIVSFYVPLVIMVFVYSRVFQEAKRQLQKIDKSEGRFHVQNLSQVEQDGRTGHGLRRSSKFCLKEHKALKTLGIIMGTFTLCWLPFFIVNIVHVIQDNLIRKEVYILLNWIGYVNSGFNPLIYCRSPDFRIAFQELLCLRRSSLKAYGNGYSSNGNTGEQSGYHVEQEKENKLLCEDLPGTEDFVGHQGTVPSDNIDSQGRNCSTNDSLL
Sequence of AP-2 complex subunit beta (Homo sapiens) (P63010 whole entry, looked up, the tested form may be a part, one chain of several): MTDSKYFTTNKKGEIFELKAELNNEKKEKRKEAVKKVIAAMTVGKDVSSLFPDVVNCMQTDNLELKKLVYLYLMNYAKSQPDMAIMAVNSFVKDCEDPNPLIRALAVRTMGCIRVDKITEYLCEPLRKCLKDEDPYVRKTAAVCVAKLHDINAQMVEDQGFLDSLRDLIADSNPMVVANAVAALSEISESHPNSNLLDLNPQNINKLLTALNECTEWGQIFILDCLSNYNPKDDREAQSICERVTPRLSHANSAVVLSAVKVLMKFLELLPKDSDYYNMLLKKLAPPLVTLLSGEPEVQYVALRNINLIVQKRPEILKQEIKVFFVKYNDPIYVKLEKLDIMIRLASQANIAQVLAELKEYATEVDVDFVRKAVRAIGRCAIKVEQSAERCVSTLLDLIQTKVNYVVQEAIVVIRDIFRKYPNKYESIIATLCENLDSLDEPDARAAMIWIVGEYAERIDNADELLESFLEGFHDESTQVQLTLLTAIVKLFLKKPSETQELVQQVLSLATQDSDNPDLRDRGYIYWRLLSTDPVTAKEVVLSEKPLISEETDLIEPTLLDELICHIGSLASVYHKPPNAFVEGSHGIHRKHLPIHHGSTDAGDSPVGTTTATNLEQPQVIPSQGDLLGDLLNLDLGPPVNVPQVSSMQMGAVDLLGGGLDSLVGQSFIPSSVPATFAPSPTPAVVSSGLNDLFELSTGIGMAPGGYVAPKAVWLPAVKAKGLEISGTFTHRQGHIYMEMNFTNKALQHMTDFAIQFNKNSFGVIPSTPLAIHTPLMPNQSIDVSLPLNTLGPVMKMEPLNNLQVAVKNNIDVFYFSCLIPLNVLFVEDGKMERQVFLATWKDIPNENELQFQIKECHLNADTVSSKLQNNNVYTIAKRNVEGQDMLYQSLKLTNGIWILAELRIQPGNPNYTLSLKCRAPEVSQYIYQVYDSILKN
Sequence of ATP-binding cassette sub-family B member 6 (Homo sapiens) (Q9NP58 whole entry, looked up): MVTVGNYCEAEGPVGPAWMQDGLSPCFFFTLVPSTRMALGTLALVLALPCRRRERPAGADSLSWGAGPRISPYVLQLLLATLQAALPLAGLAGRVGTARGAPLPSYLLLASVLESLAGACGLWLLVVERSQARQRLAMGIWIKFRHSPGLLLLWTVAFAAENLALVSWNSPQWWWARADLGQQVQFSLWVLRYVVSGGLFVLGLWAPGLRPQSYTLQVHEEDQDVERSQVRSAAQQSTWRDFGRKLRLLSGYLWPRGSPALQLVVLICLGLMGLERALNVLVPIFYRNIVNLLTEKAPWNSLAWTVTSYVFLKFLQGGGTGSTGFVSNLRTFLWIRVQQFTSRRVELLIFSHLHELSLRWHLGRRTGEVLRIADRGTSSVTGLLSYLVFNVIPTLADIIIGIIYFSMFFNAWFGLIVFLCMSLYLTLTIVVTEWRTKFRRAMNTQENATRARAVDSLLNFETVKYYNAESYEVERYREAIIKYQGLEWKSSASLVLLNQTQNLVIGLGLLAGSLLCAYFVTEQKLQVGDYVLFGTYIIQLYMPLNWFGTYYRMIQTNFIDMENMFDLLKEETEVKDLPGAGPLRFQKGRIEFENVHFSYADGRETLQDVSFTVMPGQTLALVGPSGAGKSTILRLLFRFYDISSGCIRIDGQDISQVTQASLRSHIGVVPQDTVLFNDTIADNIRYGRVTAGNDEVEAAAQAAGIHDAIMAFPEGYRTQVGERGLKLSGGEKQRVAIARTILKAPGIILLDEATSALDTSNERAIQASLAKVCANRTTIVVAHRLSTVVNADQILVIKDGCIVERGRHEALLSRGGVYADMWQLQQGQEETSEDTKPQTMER
Sequence of Beta-adrenergic receptor kinase 1 (Homo sapiens) (P25098 whole entry, looked up): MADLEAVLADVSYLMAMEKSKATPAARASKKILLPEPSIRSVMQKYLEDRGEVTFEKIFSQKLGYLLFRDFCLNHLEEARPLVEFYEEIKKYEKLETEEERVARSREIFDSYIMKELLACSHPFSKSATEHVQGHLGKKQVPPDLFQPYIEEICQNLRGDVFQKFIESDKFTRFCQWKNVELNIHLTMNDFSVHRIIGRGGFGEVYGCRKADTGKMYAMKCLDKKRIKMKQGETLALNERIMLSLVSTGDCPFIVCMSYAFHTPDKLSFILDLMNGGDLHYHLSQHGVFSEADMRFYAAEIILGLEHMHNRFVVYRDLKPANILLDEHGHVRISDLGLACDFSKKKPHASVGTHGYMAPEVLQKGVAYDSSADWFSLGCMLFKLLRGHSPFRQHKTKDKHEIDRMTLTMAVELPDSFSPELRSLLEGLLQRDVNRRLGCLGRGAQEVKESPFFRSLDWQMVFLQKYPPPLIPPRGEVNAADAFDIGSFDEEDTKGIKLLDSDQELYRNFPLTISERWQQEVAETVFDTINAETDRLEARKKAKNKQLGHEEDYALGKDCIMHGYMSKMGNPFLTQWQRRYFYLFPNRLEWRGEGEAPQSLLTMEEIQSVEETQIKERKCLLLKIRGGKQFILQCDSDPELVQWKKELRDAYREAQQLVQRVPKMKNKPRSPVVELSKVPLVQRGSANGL

What is called inhibition is the change of the read-out against control, counted positive when it falls. For the compound `O=C(O)CCCc1ccccc1`, the percent of DMSO control GFP in [1] was 104% (inactive). The values for the GFP response vs DMSO in [2] and in test [4] were 96.2% (inactive) and 76.9% (inactive), respectively. Moreover, in test [3], the percent response of DMSO control is 115% (inactive). Further, the GFP response, % of DMSO in test [5] was 99.7% (inactive). The double positive events in test [6] amounted to 61.7%. The vesicle binding response in test [6] was 264% (inactive). Also, the values for the inhibition in test [7], in test [11] and in test [15] were -4.6% (inactive), -6% (inactive) and 19% (inactive), respectively. In addition, in test [8], the superoxide response (% of plate) is 107% (inactive). The aptamer binding inhibition in test [9] was 5% (inactive). Besides, the response in [10] was -7.69% (inactive); in test [12] it was 2.2% (inactive). Further, the binding (% of control) in test [13] was 96.1% (inactive). In test [14], the efflux inhibition (fraction of control) is 0.02 (inactive). Further, the differentiation response in test [16] is 0.24% (inactive).

For the compound `CCN1CCN(C(=S)c2ccc(OC)cc2)CC1`, the percent of DMSO control GFP in test [1] was 101% (inactive). For the same compound, the GFP response vs DMSO in test [2] is 99.6% (inactive); in [4], 76% (inactive). In test [3], the percent response of DMSO control was 109% (inactive). Moreover, in test [5], the GFP response, % of DMSO was 92.6% (inactive). The same compound registered a double positive events in [6] of 62.5%. For the same compound, the vesicle binding response in test [6] is 183% (inactive). The results for the inhibition in test [7], in test [11] and in test [15] were -4.52% (inactive), -10.4% (inactive) and 9% (inactive), respectively. Moreover, the superoxide response (% of plate) in test [8] was 106% (inactive). Further, the aptamer binding inhibition in test [9] was 2% (inactive). Moreover, the response in test [10] is 11.6% (inactive); in [12] it was 19.2% (active). In addition, in [13], the binding (% of control) is 101% (inactive). For the same compound, the efflux inhibition (fraction of control) in test [14] was -0.21 (inactive). Moreover, the differentiation response in test [16] is -20% (inactive).

For the compound `Cc1ccc(C(=O)Nc2ccc(O)cc2C(=O)O)cc1C`, the percent of DMSO control GFP in test [1] was 105% (inactive). Besides, the GFP response vs DMSO is 99.6% (inactive) in [2] and 75.2% (inactive) in test [4]. Further, the percent response of DMSO control in test [3] was 102% (inactive). The GFP response, % of DMSO in [5] is 86.8% (inactive). Moreover, in test [6], the double positive events was 58.8%. For the same compound, the vesicle binding response in [6] was 274% (inactive). Moreover, the inhibition is 9.13% (inactive) in test [7], -1.05% (inactive) in test [11] and -4% (inactive) in test [15]. Also, the superoxide response (% of plate) in [8] is 103% (inactive). In addition, the aptamer binding inhibition in test [9] was 3% (inactive). For the same compound, the response in [10] was 51.5% (active); in test [12], 1.04% (inactive). In test [13], the binding (% of control) is 106% (inactive). Further, the efflux inhibition (fraction of control) in test [14] is 0.05 (inactive). Also, the differentiation response in test [16] is 5.6% (inactive).

Consider `COc1ccc(C2NCCC3(O)CCCCC23)c(OC)c1OC` (stereo not given), for which the percent of DMSO control GFP in test [1] was 98.8% (inactive). Further, the GFP response vs DMSO in [2] is 99.6% (inactive); in test [4], 107% (inactive). Further, the percent response of DMSO control in test [3] is 93.9% (inactive). In test [5], the GFP response, % of DMSO is 97.4% (inactive). For the same compound, the double positive events in test [6] was determined as 57.7%. Also, the vesicle binding response in test [6] was 199% (inactive). Further, the values for the inhibition in test [7], in test [11] and in [15] were -11.3% (inactive), 10.4% (inactive) and 6% (inactive), respectively. For the same compound, the superoxide response (% of plate) in [8] is 105% (inactive). The aptamer binding inhibition in [9] was 1% (inactive). Also, the response in test [10] was -8.95% (inactive); in test [12], -2.26% (inactive). Also, the binding (% of control) in [13] was 102% (inactive). Besides, the efflux inhibition (fraction of control) in [14] was -0.06 (inactive). In addition, the differentiation response in test [16] was -18.4% (inactive).

On to `COc1ccc2[nH]c3c(c2c1)CCNC3C1CC=C(C)CC1` (stereo not given), for which, in test [1], the percent of DMSO control GFP was 95.9% (inactive). Further, the GFP response vs DMSO is 128% (inactive) in test [2] and 79.8% (inactive) in test [4]. Also, in test [3], the percent response of DMSO control was 104% (inactive). For the same compound, the GFP response, % of DMSO in test [5] is 101% (inactive). Besides, the double positive events in test [6] worked out at 69%. In test [6], the vesicle binding response was 519% (inactive). Besides, the inhibition was 7.43% (inactive) in [7], 2.43% (inactive) in test [11] and -1% (inactive) in test [15]. For the same compound, the superoxide response (% of plate) in test [8] is 111% (inactive). The aptamer binding inhibition in [9] is -1% (inactive). The response is 13.6% (inactive) in [10] and -0.18% (inactive) in test [12]. Further, in test [13], the binding (% of control) is 113% (inactive). Also, the efflux inhibition (fraction of control) in test [14] was 0.12 (inactive). Besides, the differentiation response in test [16] was 0.82% (inactive).
